# Experimental data published in PubChem BioAssay (EPA / NIEHS).
# Results filed as inconclusive are left out. Active and inactive are the calls of the source. The calls were made as follows, unless noted: active = hit-call score of the fitted dose curve at least 0.9, where 1 is the maximum; inconclusive = response in the unintended direction; inactive = score below 0.9.
# How the values were obtained:
# [1] = biological target: Bile acid receptor (Homo sapiens) (UniProt Q96RI1); assay: ATG_IR1_CIS: Attagene CIS-FACTORIAL HepG2 Assay for human Nuclear Receptor Subfamily 1 Group H Member 4 (NR1H4), IR1 submotif (AID 2282946; active = hit-call score of the fitted dose curve at least 0.9, where 1 is the maximum; inactive = score below 0.9); settings: IR1 reporter transcription, actives raise or lower the signal
# In short: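 HepG2 cells transiently transfected with multiplexed cis-element reporter units read endogenous transcription factor activity. After 24 h compound exposure, reporter mRNA was quantified by RT-PCR, fluorescent labelling, HpaI digestion and capillary electrophoresis; bidirectional fitting versus DMSO baseline.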
# [2] = biological target: Nuclear receptor subfamily 1 group I member 3 (Homo sapiens) (UniProt Q14994); assay: ATG_CAR_TRANS: Attagene TRANS-FACTORIAL HepG2 Assay for human Constitutive Androstane Receptor (CAR) (AID 2282969); settings: HepG2 Attagene TRANS-FACTORIAL CAR reporter;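 also: activators raise reporter mRNA above DMSO so AC50 marks induction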
# In short: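 Signal is reporter mRNA induction relative to DMSO, measured 24 h after dosing by RT-PCR with fluorescent primer extension and capillary electrophoresis. Human HepG2 liver cells carried transiently transfected chimeric NR-Gal4/GAL4-UAS reporter constructs.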
# [3] = ATG_M_19_TRANS: Attagene TRANS-FACTORIAL HepG2 Assay for M19 Transcription Factor (Internal Marker) (AID 2282974); settings: HepG2 Attagene TRANS-FACTORIAL M19 internal marker reporter
# In short: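 Background-control readout: after 24 h chemical exposure of transfected HepG2 carrying GAL4-driven reporter units, RNA was reverse-transcribed, amplified, fluorescently labeled and sized by capillary electrophoresis; gain-of-signal fit against DMSO.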
# [4] = ATG_GAL4_TRANS: Attagene TRANS-FACTORIAL HepG2 Assay for GAL4 (Internal Marker) (AID 2282976); settings: HepG2 Attagene TRANS GAL4 internal marker reporter
# In short: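 HepG2 cells transiently transfected with multiplexed GAL4-UAS reporter constructs were dosed for 24 h. Reporter mRNA was measured by RT-PCR, 6-FAM primer extension, HpaI digestion and capillary electrophoresis, and gain of signal was fitted relative to DMSO.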
# [5] = biological target: Oxysterols receptor LXR-alpha (Homo sapiens) (UniProt Q13133); assay: ATG_LXRa_TRANS: Attagene TRANS-FACTORIAL HepG2 Assay for human Liver X Receptor alpha (LXRa) (AID 2282980); settings: HepG2 Attagene TRANS reporter, LXRa transactivation
# In short: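 HepG2 cells were transiently transfected with multiplexed reporter units driven by chimeric LXRa–GAL4 fusion proteins, then dosed for 24 h. Reporter mRNA was quantified by RT-PCR, fluorescent labelling and capillary electrophoresis; gain of signal fitted against DMSO baseline.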
# [6] = biological target: Oxysterols receptor LXR-beta (Homo sapiens) (UniProt P55055); assay: ATG_LXRb_TRANS: Attagene TRANS-FACTORIAL HepG2 Assay for human Liver X Receptor beta (LXRb) (AID 2282981); settings: HepG2 Attagene TRANS GAL4-LXRb reporter, mRNA
# In short: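 After 24 h chemical treatment of transfected HepG2 cells carrying exogenous NR-Gal4 chimeras, reporter mRNA was quantified by fluorescent RT-PCR and capillary electrophoresis; activity taken as increase over DMSO controls.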
# [7] = biological target: Hepatocyte nuclear factor 4-alpha (Homo sapiens) (UniProt P41235); assay: ATG_HNF4a_TRANS: Attagene TRANS-FACTORIAL HepG2 Assay for human Hepatocyte Nuclear Factor 4 alpha (HNF4a) (AID 2282982); settings: HepG2 HNF4a transactivation reporter, mRNA readout
# In short: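 Activity of an exogenous HNF4a–Gal4 fusion scored as induced GAL4-UAS reporter transcripts after 24 h chemical exposure of transfected human HepG2 cells. Read-out via RT-PCR with 6-FAM labelling and capillary electrophoresis; rise over DMSO baseline.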
# [8] = biological target: human Peroxisome Proliferator-activated Receptor alpha (PPARa), PPARA (gene 5465) (UniProt Q07869); assay: ATG_PPARa_TRANS: Attagene TRANS-FACTORIAL HepG2 Assay for human Peroxisome Proliferator-activated Receptor alpha (PPARa) (AID 2283001)
# In short: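 Reporter transcripts quantified by RT-PCR plus capillary electrophoresis after 24 h treatment, fitted upward relative to DMSO. Cells: human HepG2 transiently carrying multiple GAL4-UAS reporter units driven by NR-Gal4 chimeras.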
# [9] = biological target: human RAR-related Orphan Receptor beta (RORb), RORB (gene 6096) (UniProt Q92753); assay: ATG_RORb_TRANS: Attagene TRANS-FACTORIAL HepG2 Assay for human RAR-related Orphan Receptor beta (RORb) (AID 2283010)
# In short: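 Read-out is reporter mRNA induction, quantified by RT-PCR with fluorescent capillary electrophoresis, 24 h post-dose in transiently transfected HepG2 expressing exogenous NR-Gal4 chimera. Activity fitted upward versus DMSO.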
# [10] = biological target: human Retinoid X Receptor beta (RXRb), RXRB (gene 6257) (UniProt P28702); assay: ATG_RXRb_TRANS: Attagene TRANS-FACTORIAL HepG2 Assay for human Retinoid X Receptor beta (RXRb) (AID 2283013)
# In short: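 Readout is reporter transcript induction after 24 h dosing. It is measured by RT-PCR of total RNA followed by fluorescent capillary electrophoresis. HepG2 liver cells carry transfected multiple reporter units driven by an exogenous RXRb-Gal4 fusion; activity is relative to DMSO.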
# [11] = biological target: human Thyroid Receptor alpha (THRa1), THRA (gene 7067) (UniProt P10827); assay: ATG_THRa1_TRANS: Attagene TRANS-FACTORIAL HepG2 Assay for human Thyroid Receptor alpha (THRa1) (AID 2283014)
# In short: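 HepG2 cells transiently transfected with multiplexed GAL4-UAS reporter units for exogenous chimeric THRa1-Gal4; reporter mRNA measured 24 h after dosing by RT-PCR, 6-FAM labelling, HpaI digestion and capillary electrophoresis. Gain-of-signal fitted versus DMSO baseline.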
# [12] = TOX21_p53_BLA_p2_viability: Viability Assessment in the Tox21 HCT-116 p53 Agonism Beta-lactamase Assay, Phase 2 (AID 2283591);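 also: compound exposure lasted 16 h at 37 °C; actives lower the ATP signal meaning cytotoxicity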
# In short: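 Cytotoxicity readout: CellTiter-Glo ATP luminescence, 30 min at room temperature, after the beta-lactamase read. Cells were HCT116 exposed 16 h at 37C to compounds pin-transferred at 217-fold dilution from DMSO stocks.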
# [13] = TOX21_p53_BLA_p3_viability: Viability Assessment in the Tox21 HCT-116 p53 Agonism Beta-lactamase Assay, Phase 3 (AID 2283593);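 also: cells exposed to compound for 16 h before reading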
# In short: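 Cellular ATP was quantified by CellTiter-Glo luminescence, read after 30 min at room temperature. Beforehand, HCT116 cells (4000/well) received compound 5 h post-seeding, 217-fold diluted from DMSO, then incubated 16 h at 37C.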
# [14] = TOX21_p53_BLA_p4_viability: Viability Assessment in the Tox21 HCT-116 p53 Agonism Beta-lactamase Assay, Phase 4 (AID 2283597);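 also: hits lower the luminescence signal meaning cytotoxicity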
# In short: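 Cytotoxicity was inferred from loss of CellTiter-Glo luminescence. HCT116 cells had been dosed with compounds after 5 h plating, incubated 16 h at 37C and 5% CO2, and exposed to the CCF4-AM substrate for 2 h.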
# [15] = TOX21_p53_BLA_p5_viability: Viability Assessment in the Tox21 HCT-116 p53 Agonism Beta-lactamase Assay, Phase 5 (AID 2283600)
# In short: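 Luciferase-coupled ATP quantitation of cells treated for 16 h (37C, 5% CO2) with test chemicals delivered in DMSO via a 217-fold dilution; 4000 cells/well; reagent incubated 30 min at room temperature before luminescence reading.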
# [16] = ACEA_ER_AUC_viability: ACEA Biosciences xCELLigence Real-Time Cell Analysis on Estrogen Receptor Agonism for Viability (AID 2283782);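 also: hit means loss of impedance signal meaning reduced cell growth or viability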
# In short: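 Viability endpoint: reduced impedance area under the curve relative to DMSO, recorded by real-time electrode sensing over ~80 h of continuous exposure. Duplicate plates of T47D in hormone-depleted medium; eight concentrations, 1:4 dilutions, 100 uM maximum.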
# [17] = biological target: Retinoic acid receptor alpha (Homo sapiens) (UniProt P10276); assay: ATG_DR5_RAR_CIS: Attagene CIS-FACTORIAL HepG2 Assay for human Retinoic Acid Receptor Alpha (RARE), DR5 submotif (AID 2282934; active = hit-call score of the fitted dose curve at least 0.9, where 1 is the maximum; inactive = score below 0.9); settings: HepG2 Attagene cis-factorial RARE DR5 reporter, mRNA; actives raise or lower the signal
# In short: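 Transient MRTU transfection of HepG2; 24 h compound treatment; TriZol RNA, oligo(dT) RT, PCR, FAM labelling, capillary electrophoresis. Bidirectional fit vs DMSO. Endogenous TF activity at DR5 RARE.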
# [18] = biological target: human Peroxisome Proliferator-activated Receptor delta (PPARd), PPARD (gene 5467) (UniProt Q03181); assay: ATG_PPARd_TRANS: Attagene TRANS-FACTORIAL HepG2 Assay for human Peroxisome Proliferator-activated Receptor delta (PPARd) (AID 2283002)
# In short: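 Transient HepG2 transfection (multiple GAL4-UAS RTUs, chimeric receptor-Gal4); 24 h dosing; total RNA → oligo(dT) RT → PCR → 6-FAM primer extension → HpaI cut → CE. Positive direction vs DMSO.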
# [19] = biological target: human Vitamin D Receptor (VDR), VDR (gene 7421) (UniProt P11473); assay: ATG_VDR_TRANS: Attagene TRANS-FACTORIAL HepG2 Assay for human Vitamin D Receptor (VDR) (AID 2283022)
# In short: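 HepG2 cells were transiently transfected with multiple GAL4-UAS reporter units, so signal reflects exogenous chimeric receptor-Gal4 activity. After 24 h compound exposure, reporter mRNA was measured by RT-PCR, fluorescent labelling and capillary electrophoresis, fitted for gain of signal versus DMSO.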
# [20] = CCTE_Harrill_HTTr_Apoptosis_MCF7: CCTE's 6-hour Apoptosis Assessment for the High-Throughput Transcriptomics (HTTr) Platform, in MCF-7 cells cultured in DMEM + 10% fetal bovine serum, Harrill Lab (AID 2284011; active = hit-call score of the fitted dose curve at least 0.9, where 1 is the maximum; inactive = score below 0.9)
# In short: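 MCF-7 cells in DMEM + 10% fetal bovine serum were exposed to chemicals for 6 hours over an eight-point dilution series. Caspase-3/7 activation was imaged by high content imaging with CellEvent Caspase 3/7 Green; bidirectional fitting used DMSO as baseline.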
# Chain of human Vitamin D Receptor (VDR), VDR (gene 7421) (P11473 whole entry, looked up, the tested form may be a part): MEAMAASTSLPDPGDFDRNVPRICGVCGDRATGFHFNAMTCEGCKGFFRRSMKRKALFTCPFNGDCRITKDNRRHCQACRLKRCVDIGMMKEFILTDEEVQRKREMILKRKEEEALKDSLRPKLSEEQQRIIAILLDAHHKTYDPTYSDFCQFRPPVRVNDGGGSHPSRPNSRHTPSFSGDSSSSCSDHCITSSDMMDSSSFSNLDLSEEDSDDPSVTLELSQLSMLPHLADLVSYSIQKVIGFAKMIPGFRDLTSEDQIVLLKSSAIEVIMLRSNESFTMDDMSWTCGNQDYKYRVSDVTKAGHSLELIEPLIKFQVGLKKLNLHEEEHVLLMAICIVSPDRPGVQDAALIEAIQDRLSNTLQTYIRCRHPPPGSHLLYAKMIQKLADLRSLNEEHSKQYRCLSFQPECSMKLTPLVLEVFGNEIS
# Chain of Retinoic acid receptor alpha (Homo sapiens) (P10276 whole entry, looked up): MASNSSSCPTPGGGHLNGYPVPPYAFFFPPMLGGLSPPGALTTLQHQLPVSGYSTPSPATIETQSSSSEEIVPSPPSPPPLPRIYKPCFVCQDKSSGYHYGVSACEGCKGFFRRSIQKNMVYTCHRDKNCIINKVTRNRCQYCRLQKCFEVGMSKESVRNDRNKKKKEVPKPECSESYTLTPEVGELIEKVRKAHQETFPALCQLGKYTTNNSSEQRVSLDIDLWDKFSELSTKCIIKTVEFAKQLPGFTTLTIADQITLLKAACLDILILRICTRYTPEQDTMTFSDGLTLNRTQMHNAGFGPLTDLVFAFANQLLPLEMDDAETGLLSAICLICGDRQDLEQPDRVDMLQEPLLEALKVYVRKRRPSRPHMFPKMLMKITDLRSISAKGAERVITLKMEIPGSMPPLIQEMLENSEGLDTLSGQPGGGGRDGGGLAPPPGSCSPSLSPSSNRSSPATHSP
# Chain of Oxysterols receptor LXR-beta (Homo sapiens) (P55055 whole entry, looked up, the tested form may be a part): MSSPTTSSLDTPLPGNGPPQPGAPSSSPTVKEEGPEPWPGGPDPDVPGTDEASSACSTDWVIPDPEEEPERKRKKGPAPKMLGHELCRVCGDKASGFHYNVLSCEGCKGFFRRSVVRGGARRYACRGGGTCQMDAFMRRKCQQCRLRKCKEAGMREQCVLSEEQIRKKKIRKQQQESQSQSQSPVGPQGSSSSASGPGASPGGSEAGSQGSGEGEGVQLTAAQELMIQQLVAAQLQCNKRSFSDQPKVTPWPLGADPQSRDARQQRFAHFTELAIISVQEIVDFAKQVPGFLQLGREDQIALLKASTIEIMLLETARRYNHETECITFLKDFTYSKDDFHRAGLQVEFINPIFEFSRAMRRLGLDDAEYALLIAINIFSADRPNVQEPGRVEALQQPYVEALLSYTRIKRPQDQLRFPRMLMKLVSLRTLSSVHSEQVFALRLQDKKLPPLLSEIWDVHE
# Chain of Bile acid receptor (Homo sapiens) (Q96RI1 whole entry, looked up): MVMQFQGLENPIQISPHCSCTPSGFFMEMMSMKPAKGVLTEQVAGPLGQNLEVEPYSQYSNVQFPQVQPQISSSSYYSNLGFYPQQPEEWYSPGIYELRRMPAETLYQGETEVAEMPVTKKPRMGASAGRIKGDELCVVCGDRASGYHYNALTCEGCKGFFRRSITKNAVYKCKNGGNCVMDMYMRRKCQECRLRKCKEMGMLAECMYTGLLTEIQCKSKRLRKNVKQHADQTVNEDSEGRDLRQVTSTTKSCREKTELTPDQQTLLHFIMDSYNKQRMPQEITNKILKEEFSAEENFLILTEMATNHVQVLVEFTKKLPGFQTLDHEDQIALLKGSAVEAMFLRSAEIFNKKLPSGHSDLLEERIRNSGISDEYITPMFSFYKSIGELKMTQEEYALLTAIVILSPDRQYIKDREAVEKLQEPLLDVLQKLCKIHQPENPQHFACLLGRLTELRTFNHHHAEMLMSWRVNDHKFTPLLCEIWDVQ
# Chain of Oxysterols receptor LXR-alpha (Homo sapiens) (Q13133 whole entry, looked up, the tested form may be a part): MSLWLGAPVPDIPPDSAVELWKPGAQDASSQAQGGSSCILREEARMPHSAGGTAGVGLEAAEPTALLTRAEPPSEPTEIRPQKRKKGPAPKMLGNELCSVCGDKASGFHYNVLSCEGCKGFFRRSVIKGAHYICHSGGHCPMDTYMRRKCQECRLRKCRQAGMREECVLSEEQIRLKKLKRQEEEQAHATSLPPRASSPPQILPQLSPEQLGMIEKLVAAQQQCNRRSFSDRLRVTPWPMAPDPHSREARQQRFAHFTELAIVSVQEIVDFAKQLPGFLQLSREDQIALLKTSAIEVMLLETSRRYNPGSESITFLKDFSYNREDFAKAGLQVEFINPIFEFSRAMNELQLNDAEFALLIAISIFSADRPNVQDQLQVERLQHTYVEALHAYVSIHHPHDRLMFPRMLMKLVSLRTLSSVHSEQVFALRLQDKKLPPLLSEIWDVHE
# Chain of human Thyroid Receptor alpha (THRa1), THRA (gene 7067) (P10827 whole entry, looked up, the tested form may be a part): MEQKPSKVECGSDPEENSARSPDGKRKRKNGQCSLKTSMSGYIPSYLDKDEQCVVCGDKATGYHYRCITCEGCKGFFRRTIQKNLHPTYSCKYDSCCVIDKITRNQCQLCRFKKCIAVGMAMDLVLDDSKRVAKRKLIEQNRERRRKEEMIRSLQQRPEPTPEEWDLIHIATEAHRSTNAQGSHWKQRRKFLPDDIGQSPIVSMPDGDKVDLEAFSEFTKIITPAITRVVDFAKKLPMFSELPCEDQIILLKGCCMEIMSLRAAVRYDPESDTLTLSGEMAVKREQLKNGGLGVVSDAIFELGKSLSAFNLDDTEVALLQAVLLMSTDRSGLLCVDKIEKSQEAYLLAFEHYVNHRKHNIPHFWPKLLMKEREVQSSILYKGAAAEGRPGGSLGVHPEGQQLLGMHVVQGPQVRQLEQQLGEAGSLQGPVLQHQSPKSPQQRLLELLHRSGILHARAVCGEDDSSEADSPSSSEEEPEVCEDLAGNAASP
# Chain of Hepatocyte nuclear factor 4-alpha (Homo sapiens) (P41235 whole entry, looked up, the tested form may be a part): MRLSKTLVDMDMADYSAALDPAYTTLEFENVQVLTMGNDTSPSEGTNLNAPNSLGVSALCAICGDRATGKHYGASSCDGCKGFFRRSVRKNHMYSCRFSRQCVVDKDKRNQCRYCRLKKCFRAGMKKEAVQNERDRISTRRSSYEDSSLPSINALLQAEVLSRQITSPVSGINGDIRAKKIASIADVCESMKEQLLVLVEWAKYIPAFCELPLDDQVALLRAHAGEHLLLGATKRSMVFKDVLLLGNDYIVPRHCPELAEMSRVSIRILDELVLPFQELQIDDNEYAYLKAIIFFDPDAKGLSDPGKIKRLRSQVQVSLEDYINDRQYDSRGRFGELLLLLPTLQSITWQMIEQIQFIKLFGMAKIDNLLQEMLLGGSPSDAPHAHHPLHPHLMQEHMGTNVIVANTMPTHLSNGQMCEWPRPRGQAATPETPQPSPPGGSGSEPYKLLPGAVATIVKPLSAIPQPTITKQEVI
# Chain of Nuclear receptor subfamily 1 group I member 3 (Homo sapiens) (Q14994 whole entry, looked up, the tested form may be a part): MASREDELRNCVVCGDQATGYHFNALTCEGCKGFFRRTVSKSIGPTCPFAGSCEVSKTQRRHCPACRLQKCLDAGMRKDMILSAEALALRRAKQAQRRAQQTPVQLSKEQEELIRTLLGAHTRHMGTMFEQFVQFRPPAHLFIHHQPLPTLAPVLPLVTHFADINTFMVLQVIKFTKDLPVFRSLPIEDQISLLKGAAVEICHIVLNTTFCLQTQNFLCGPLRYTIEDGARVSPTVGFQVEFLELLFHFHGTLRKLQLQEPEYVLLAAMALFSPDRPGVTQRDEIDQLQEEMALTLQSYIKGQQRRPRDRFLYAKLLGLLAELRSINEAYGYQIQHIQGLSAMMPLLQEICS
# Chain of human Peroxisome Proliferator-activated Receptor alpha (PPARa), PPARA (gene 5465) (Q07869 whole entry, looked up, the tested form may be a part): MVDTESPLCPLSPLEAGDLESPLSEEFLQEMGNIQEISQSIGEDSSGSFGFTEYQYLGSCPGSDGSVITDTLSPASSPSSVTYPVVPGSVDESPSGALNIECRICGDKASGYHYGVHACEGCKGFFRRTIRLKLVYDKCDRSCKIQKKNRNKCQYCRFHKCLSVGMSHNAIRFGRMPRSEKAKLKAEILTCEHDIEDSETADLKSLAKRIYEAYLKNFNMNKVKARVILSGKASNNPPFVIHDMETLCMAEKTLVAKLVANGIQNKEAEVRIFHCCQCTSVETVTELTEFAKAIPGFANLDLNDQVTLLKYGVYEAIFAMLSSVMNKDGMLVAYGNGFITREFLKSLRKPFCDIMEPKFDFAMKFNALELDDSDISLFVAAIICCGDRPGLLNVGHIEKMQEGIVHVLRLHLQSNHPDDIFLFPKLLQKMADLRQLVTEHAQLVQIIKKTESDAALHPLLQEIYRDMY
# Chain of human RAR-related Orphan Receptor beta (RORb), RORB (gene 6096) (Q92753 whole entry, looked up, the tested form may be a part): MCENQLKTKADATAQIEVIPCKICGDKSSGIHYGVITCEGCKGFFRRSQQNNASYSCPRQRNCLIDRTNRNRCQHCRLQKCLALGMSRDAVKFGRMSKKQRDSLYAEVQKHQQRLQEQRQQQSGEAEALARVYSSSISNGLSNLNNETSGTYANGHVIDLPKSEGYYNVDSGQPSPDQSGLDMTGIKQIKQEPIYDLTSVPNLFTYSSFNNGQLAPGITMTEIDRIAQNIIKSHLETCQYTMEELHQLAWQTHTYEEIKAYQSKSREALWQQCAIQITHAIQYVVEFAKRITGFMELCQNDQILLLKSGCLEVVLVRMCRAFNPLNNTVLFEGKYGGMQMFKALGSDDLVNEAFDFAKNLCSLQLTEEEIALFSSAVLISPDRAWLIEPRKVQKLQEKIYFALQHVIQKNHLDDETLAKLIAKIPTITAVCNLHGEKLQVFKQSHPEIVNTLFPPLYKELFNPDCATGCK
smiles,measurement,setting,value
CCCC=NO,outcome,[1],inactive
same,outcome,[2],inactive
same,outcome,[3],inactive
same,outcome,[4],inactive
same,outcome,[5],inactive
same,outcome,[6],inactive
same,outcome,[7],inactive
same,outcome,[8],inactive
same,outcome,[9],inactive
same,outcome,[10],inactive
same,outcome,[11],inactive
same,outcome,[12],inactive
same,outcome,[13],inactive
same,outcome,[14],inactive
same,outcome,[15],inactive
same,outcome,[16],inactive
O=c1[nH]c(Cl)c(Cl)cc1Cl,outcome,[17],inactive
same,outcome,[1],inactive
same,outcome,[2],inactive
same,outcome,[3],inactive
same,outcome,[6],inactive
same,outcome,[8],inactive
same,outcome,[18],inactive
same,outcome,[9],inactive
same,outcome,[10],inactive
same,outcome,[11],inactive
same,outcome,[19],inactive
same,outcome,[13],inactive
same,outcome,[14],inactive
same,outcome,[15],inactive
same,outcome,[20],inactive
[CH3][Sn]([Cl])([Cl])[Cl],outcome,[17],inactive
same,outcome,[2],inactive
same,outcome,[5],inactive
same,outcome,[7],inactive
same,outcome,[9],inactive
same,outcome,[12],inactive
CCOP(=O)(OCC)Oc1ccc([N+](=O)[O-])cc1,outcome,[17],inactive
same,outcome,[1],inactive
same,outcome,[2],inactive
same,outcome,[3],inactive
same,outcome,[5],inactive
same,outcome,[6],inactive
same,outcome,[18],inactive
same,outcome,[9],inactive
same,outcome,[10],inactive
same,outcome,[11],inactive
same,outcome,[19],inactive
same,outcome,[12],inactive
same,outcome,[13],inactive
same,outcome,[14],inactive
same,outcome,[15],inactive
same,outcome,[20],inactive
Clc1ccc(-c2ccccc2)cc1,outcome,[1],inactive
same,outcome,[2],inactive
same,outcome,[3],inactive
same,outcome,[4],inactive
same,outcome,[7],inactive
same,outcome,[18],inactive
same,outcome,[10],inactive
same,outcome,[19],inactive
same,outcome,[16],inactive
same,outcome,[20],inactive
O=[N+]([O-])O,outcome,[17],inactive
same,outcome,[3],inactive
same,outcome,[4],inactive
same,outcome,[7],inactive
same,outcome,[12],inactive
same,outcome,[13],inactive
same,outcome,[14],inactive
same,outcome,[15],inactive
same,outcome,[16],inactive
same,outcome,[20],inactive
Nc1cc(Cl)cc(Cl)c1,outcome,[17],inactive
same,outcome,[1],inactive
same,outcome,[3],inactive
same,outcome,[6],inactive
same,outcome,[7],inactive
same,outcome,[8],inactive
same,outcome,[10],inactive
same,outcome,[11],inactive
same,outcome,[19],inactive
same,outcome,[12],inactive
same,outcome,[13],inactive
same,outcome,[14],inactive
same,outcome,[15],inactive
same,outcome,[16],inactive
Nc1ccccc1C(=O)OCCc1ccccc1,outcome,[17],inactive
same,outcome,[2],inactive
same,outcome,[5],inactive
same,outcome,[6],inactive
same,outcome,[7],inactive
same,outcome,[8],inactive
same,outcome,[9],inactive
same,AC50,[10],33.4 µM (active)
same,outcome,[11],inactive
same,outcome,[12],inactive
same,outcome,[13],inactive
same,outcome,[14],inactive
same,outcome,[15],inactive
CC(C)(Cl)Cl,outcome,[17],inactive
same,outcome,[2],inactive
same,outcome,[3],inactive
same,outcome,[4],inactive
same,outcome,[5],inactive
same,outcome,[6],inactive
same,outcome,[8],inactive
same,outcome,[18],inactive
same,outcome,[13],inactive
same,outcome,[15],inactive
same,outcome,[16],inactive
same,outcome,[20],inactive
CCOC(=O)N(C)N=O,outcome,[17],inactive
same,outcome,[3],inactive
same,outcome,[4],inactive
same,outcome,[5],inactive
same,outcome,[6],inactive
same,outcome,[8],inactive
same,outcome,[18],inactive
same,outcome,[11],inactive
same,outcome,[12],inactive
same,outcome,[13],inactive
same,outcome,[15],inactive
same,outcome,[20],inactive
